Screens (PubChem)
Shown is part of a subset that was picked to be rich in hits.
HT1080-NT tox – kills 2HG-producing HT-1080-NT fibrosarcoma cells | HT-1080-NT fibrosarcoma viability, CellTiter-Glo ATP luminescence, 48 h | Potency, µM (highest dose often 46.1 µM), without a hit: top-dose activity, negative = less viability, most hits filed as cytotoxic | actives 1.6% (n = 360,000) | AID 686970;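 note: NT is the 2HG producing partner of a matched IDH1 knockdown line; potency is the fitted concentration of half-maximal effect; 0% = DMSO-treated cells and -100% = media-only wells without cells; nearly all actives have a fitted effect of over 55% in size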
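Compounds were tested in concentration-response format on HT-1080-NT cells for 48 hours at 37 degrees C. Cell viability came from CellTiter-Glo luminescence; curves were classified by r2, response magnitude and activity.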
ALOX12 inh – ALOX12 (human) lipoxygenase inhibition. AID 1671190. Potency, µM (doses to about 108 µM), without a hit: top-dose activity change, negative = inhibition, most hits filed as inhibitors. actives 1.1% (n = 580,000). P18054. purified 12hLO, xylenol orange hydroperoxide absorbance; note: potency is the fitted concentration of half-maximal effect
Target sequence (P18054 whole entry, looked up): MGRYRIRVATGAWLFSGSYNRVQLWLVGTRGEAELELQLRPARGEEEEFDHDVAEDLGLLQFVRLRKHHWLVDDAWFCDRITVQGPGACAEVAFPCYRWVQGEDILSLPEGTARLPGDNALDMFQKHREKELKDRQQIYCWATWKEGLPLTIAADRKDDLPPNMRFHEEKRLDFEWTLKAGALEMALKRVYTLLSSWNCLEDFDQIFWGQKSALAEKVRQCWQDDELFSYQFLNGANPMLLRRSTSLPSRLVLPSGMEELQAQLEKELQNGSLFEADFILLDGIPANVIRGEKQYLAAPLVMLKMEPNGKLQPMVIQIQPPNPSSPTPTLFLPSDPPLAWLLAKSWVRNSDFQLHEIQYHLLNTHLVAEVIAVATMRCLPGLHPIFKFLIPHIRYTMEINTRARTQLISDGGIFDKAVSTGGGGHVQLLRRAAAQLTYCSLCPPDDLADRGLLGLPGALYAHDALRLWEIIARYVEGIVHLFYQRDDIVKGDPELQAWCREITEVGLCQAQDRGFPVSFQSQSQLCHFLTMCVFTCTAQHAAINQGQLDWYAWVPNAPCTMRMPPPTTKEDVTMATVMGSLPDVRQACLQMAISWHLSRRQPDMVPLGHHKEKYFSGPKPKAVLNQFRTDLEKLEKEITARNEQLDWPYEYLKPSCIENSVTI
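Hydroperoxide product was detected by ferrous iron/xylenol orange as the 573 to 405 nm absorbance ratio. Arachidonic acid at 40 uM (final) was turned over for 30 min at room temperature by 150 nM human 12hLO, pH 7.0 Hepes buffer, after 15 min compound preincubation.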
DT40 TDP1 no CPT – qHTS for Inhibitors of human tyrosyl-DNA phosphodiesterase 1 (TDP1): qHTS in cells in absence of CPT | actives 15% (n = 420,000) | Potency, µM (highest dose often 46.2 µM), for inactives: at the top dose activity change, negative = growth inhibition, most hits filed as inhibitors | DT40 Tdp1-/- hTDP1 cells, no CPT, ATP luminescence, 48 h; note: potency is the fitted concentration of half-maximal effect; nearly all actives have a fitted effect of over 55% in size
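Growth kinetics read by CellTiter-Glo luminescence after ≥48 hr at 37 °C. Cells: DT40 Tdp1-/- stably carrying human TDP1, 400 per well, compound exposure in the absence of CPT (DMSO vehicle).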
HT1080 IDH1KD tx – HT-1080 IDH1 knockdown cell toxicity (counter line) | HT-1080 IDH1 knockdown viability, ATP luminescence, 48 h | Potency, µM (highest dose often 46.1 µM), inactives show at the top dose activity, negative = toxicity, usual class: cytotoxic | actives 2% (n = 360,000);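 note: potency is the fitted concentration of half-maximal effect; 0% = DMSO wells and -100% = cell-free medium wells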
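Cytotoxicity counter-line: IDH1KD HT-1080, 48 h, CellTiter-Glo. Curves classed by r2, magnitude and activity.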
IL1B secr inh – inflammasome signaling inhibition, IL-1 beta readout | THP-1 LPS/ATP IL-1B secretion, AlphaLISA, 16 h; stronger effect = lower value | activity change, % at 57.5 µM | actives 4.7% (n = 360,000) | AID 743279; in the data active = activity change below about -50%; inconclusive = mostly about -30% to -49%
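THP-1 cells pretreated 1 hr with compounds (up to 57.5 uM final), then stimulated with LPS (250 ng/mL final) plus ATP (1.25 mM final); secreted IL-1B measured by AlphaLISA after 16 hr, decreased signal indicating inhibition.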
DT40 TDP1 CPT – growth inhibition of DT40 Tdp1-/-;hTDP1 cells with camptothecin (screen for TDP1 inhibitors); chicken DT40 Tdp1-/-;hTDP1 cells + 20 nM CPT, ATP luminescence, 48 h; Potency, µM (series often up to 46.2 µM), for inactives: at the highest dose activity change, negative = growth inhibition, usual class: inhibitors; actives 12% (n = 420,000); note: potency is the fitted concentration of half-maximal effect; nearly all actives have a fitted effect of over 55% in size
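Chicken DT40 Tdp1-/- cells complemented with human TDP1, 400 cells/well, exposed to compounds plus 20 nM camptothecin for at least 48 h at 37 C; viability read as ATP content by CellTiter-Glo luminescence.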
* = called active by the depositor; ? = inconclusive; · = not tested or not shown; [ ] = dose if it differs, or a comment. Unless noted, calls come from the whole dose curve; as a rule, active = well fitted curve in the direction sought with a large enough effect; inconclusive = small, poorly fitted or top-dose-only effect, or another doubt; inactive = no such curve, though single readings can be large; an effect the other way counts as inactive or inconclusive. Unless noted, % is set by controls: 0 for no effect and ±100 for the full control effect.

SMILES | HT1080-NT tox | ALOX12 inh | DT40 TDP1 no CPT | HT1080 IDH1KD tx | IL1B secr inh | DT40 TDP1 CPT
CCCNc1c(NC(=O)c2ccco2)c(=O)oc2ccccc12 | · | 3% | · | · | · | ·
O=C(Cn1ccn2nc3c(c2c1=O)CCCCC3)Nc1cc(F)ccc1F | · | -5% | · | · | · | ·
O=C(Nc1cccc(Cl)c1)C1CCCN(c2nn3cc(-c4ccc(F)cc4)nc3s2)C1 (configuration not stated) | · | ? | 23µM* | · | · | ?
CCC(=O)Nc1sc(Cc2ccccc2)c(C)c1C(N)=O | -11% | -24% | ? | 3% | -11 | 16µM*
O=C(Cn1c(SCc2cccc(F)c2)nc2cccnc21)Nc1ccc(F)c(Cl)c1 | · | -19% | 15µM* | · | · | 26µM*
O=C1CC(Sc2ncccn2)C(=O)N1c1ccccc1 (configuration not stated) | 5% | -27% | ? | 3% | -3 | 14µM*
O=C(c1cncn1-c1ccc(F)cc1)N1CCN(S(=O)(=O)c2cc(Cl)ccc2Cl)CC1 | · | 34% | · | · | · | ·
Cc1c(C(=O)O)oc2c1-c1nn(Cc3ccc(Cl)cc3)cc1CC2 | · | ? | -9% | · | · | 12%
Nc1cc(Cl)ccc1C(=O)OCC(=O)NCc1cccs1 | -3% | 26% | ? | 0% | -85* | ?
Cc1ccc(C(=O)N2CCN(c3ccccc3)CC2)cc1S(=O)(=O)N1CCOCC1 | -8% | 1% | ? | -11% | -2 | ?
CCCCCCn1c(=O)n2n(c1=O)[C@@H]1CN(S(=O)(=O)c3ccc(C)cc3)C[C@]1(O)[C@@H](OC(=O)Nc1cccs1)C2 | ? | 0% | 26µM* | ? | -52* | 23µM*
Cc1onc(-c2ccccc2Cl)c1C(=O)N1CCN(c2cccc(Cl)c2)CC1 | 2.6µM* | 7%[57.4 µM] | 1.5µM* | 2.1µM* | 71 | 1.6µM*
Cc1cc(C)c2sc(N(CCN(C)C)C(=O)c3cc(Cl)sc3Cl)nc2c1 | 0% | -26% | ? | -8% | -20 | ?
Cc1cccc(N2CCN(C(=O)c3cn(C4CCCCC4)c(=O)c4c3c3ccccc3n4C)CC2)c1C | · | -24% | 16µM* | · | · | ?
CCOC(=O)C1(CC2CC2)CCN(C(=O)c2cc(C3CC3)nc3ccccc23)CC1 | -6% | 13% | 23µM* | -9% | -84* | ?
COC(=O)c1c(C)cc(O)cc1O | -1% | -2% | 2% | 2% | 15 | 11%
O=C1COc2ccc(C(=O)CSc3nnc(NCc4ccccc4)s3)cc2N1 | -3% | -4% | 13µM* | -9% | -21 | ?
CN(Cc1cccc(F)c1)S(=O)(=O)c1cccc2nsnc12 | · | 36% | · | · | · | ·
Cc1noc([C@@H]2CN(Cc3ccccc3)C[C@H]2CO)n1 | · | 15% | · | · | · | ·
CNC(=O)c1ccc2ccnn2c1 | · | 6%[176 µM] | · | · | · | ·
C=C(C)CSc1nc2sc3c(c2c(=O)n1Cc1ccccc1)CC(C)(CC)OC3 (configuration not stated) | · | 0% | 12µM* | · | · | ?
Cc1cccc2cc(COC(=O)c3ccccn3)c(=O)[nH]c12 | 16% | -3% | -2% | 12% | 17 | 0%
Fc1cccc2sc(Nc3nnc(-c4ccco4)o3)nc12 | -24% | -2% | 23µM* | -30% | 30 | ?
CC(=O)c1cnc2nc(SCc3cccc(C)c3)nn2c1C | 4% | 10% | 15µM* | 6% | -12 | ?
CC(=O)Nc1ccc(C2(C(=O)NCc3cccc(F)c3)CCC2)cc1 | · | 2% | · | · | · | ·
SMILES | HT1080-NT tox | ALOX12 inh | DT40 TDP1 no CPT | HT1080 IDH1KD tx | IL1B secr inh | DT40 TDP1 CPT
N#Cc1ccc(C(C(=O)NC2CCCCC2)n2c(=O)c(-c3ccco3)nc3ccccc32)cc1 (configuration not stated) | -8% | -29% | 16µM* | -3% | ? | 15µM*
O=C(NCc1ccccc1)C(c1cccc2ccccc12)n1c(=O)c(-c2ccco2)nc2ccccc21 (configuration not stated) | -3% | ? | ? | -2% | -5 | ?
Cc1nc2ccccc2n1Cc1cc(C(=O)N2CCN(C)C(=O)[C@@H]2C)n[nH]1 | · | 8% | · | · | · | ·
O=C(Nc1ccc(C2(C(=O)NCc3ccc4c(c3)OCO4)CCCCC2)cc1)C1CC1 | · | 6% | · | · | · | ·
c1ccc(-c2cc(CSc3nc4ccccc4[nH]3)on2)cc1 | -17% | 16% | 21µM* | -16% | 50 | 12µM*
CCOc1ccc(/C=C(/C#N)C(=O)c2c[nH]c3cc(F)ccc23)cc1 | · | -25% | · | · | · | ·
CCCCCCCCN1C(=O)[C@H](CC(=O)NCCCCc2ccccc2)C[C@@]2(C(=O)OC)CCCCC=C12 | ? | ? | ? | ? | -15 | ?
COc1ccccc1NC(=O)CSc1nc(C)cc(C)c1C(=O)Nc1ccccc1 | · | 32% | · | · | · | ·
COc1ccc(S(=O)(=O)Nc2ccccc2-c2nnn(CC(=O)Nc3ccccc3OC)n2)cc1 | -2% | 2% | 8.2µM* | -2% | -1 | 6.5µM*
CCSc1nnc([C@@H](NC(=O)OC(C)(C)C)C(C)CC)o1 (some centres not stated) | · | 5% | · | · | · | ·
COC(=O)CC1(C(=O)OC)Oc2ccc(Br)cc2C(=O)N1c1cc(Cl)c(Cl)cc1Cl (configuration not stated) | ? | 10% | 5.8µM* | -28% | -23 | 8.2µM*
Cc1ccc(NC(=O)c2cc3c(s2)CCCC3)cc1S(=O)(=O)Nc1ccccc1Cl | -4% | -6% | 23µM* | ? | 92 | 16µM*
CCCCCOC(=O)CSc1nc2sc3c(c2c(=O)n1Cc1ccccc1)CC(C)(C)OC3 | · | -15% | ? | · | · | -2%
COc1ccc(-c2nc3cnc(N4CCNCC4)nc3n(Cc3cccc(OC)c3)c2=O)cc1 | · | ? | 4.6µM* | · | · | 6.5µM*
O=C(NCC(c1ccco1)N1CCCCC1)c1cc2c(s1)CCCC2 (configuration not stated) | 2% | 304% | 16µM* | 19% | 16 | 18µM*
COc1ccc(C(=O)N2CCC3(CC2)OC(=O)N(Cc2ccc(NC(C)=O)cc2)C3(C)c2ccccc2)cn1 (configuration not stated) | · | 13% | · | · | · | ·
